Assay results as given in the supplement of paper PMC11537057.
Counter-ions that a name gives are not always drawn. Among all 1,700 compounds or so, about 15 (0.9%) showed activity. The entries come from a sample that favours actives as a whole. Values without a mark were called inactive.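 How the source made its calls: active = infection cut by 80% or more with cell growth above 90% in both runs; inactive = the rest.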

These molecules were tested on HSV-1 strain 17 YFP-ICP4 in A549 (assay: HSV-1 infection relative to DMSO (ICP4-YFP per H2B-RFP signal); higher = more viral infection (less antiviral activity), active = hit call of the paper). Details: 10 µM; 48 h; MOI: 0.1.
Method: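 Selleck FDA-approved library (L1300) screened in duplicate at 10 µM on A549 H2B-mRuby cells in 384-well plates, infected with HSV-1 strain 17 YFP-ICP4 at MOI 0.1 one hour before drug addition. Imaged after 2 days at 37°C. Cell growth (H2B-RFP) and infection (ICP4-YFP) are expressed as % of DMSO-treated wells. Hits: growth >90% and infection <20% of DMSO.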

Structure (SMILES) | HSV-1 infection
CCNC1(C(N)=O)CCN(c2ncnc3c2nc(-c2ccccc2Cl)n3-c2ccc(Cl)cc2)CC1 | 105%
O=C1C(CC[S+]([O-])c2ccccc2)C(=O)N(c2ccccc2)N1c1ccccc1 (racemic) [(+/-)-Sulfinpyrazone] | 111%
C=CN1CCCC1=O.II [Povidone iodine] | 108%
CCCCCOc1ccccc1/C(=C\SC)n1ccnc1 [Neticonazole Hydrochloride] | 61.4%
CC(C)(C)C#Cc1cc(N(C(=O)[C@H]2CC[C@H](C)CC2)[C@H]2CC[C@H](O)CC2)c(C(=O)O)s1 [Lomibuvir (VX-222, VCH-222)] | 130%
COc1cc2c(cc1OC)CN(CCc1ccc(NC(=O)c3cccc4c(=O)c5cccc(OC)c5[nH]c34)cc1)CC2 | 135%
COC(=O)N[C@H](C(=O)N1CC2(CC2)C[C@H]1c1nc(-c2ccc3c(c2)C(F)(F)c2cc(-c4ccc5[nH]c([C@@H]6[C@H]7CC[C@H](C7)N6C(=O)[C@@H](NC(=O)OC)C(C)C)nc5c4)ccc2-3)c[nH]1)C(C)C [Ledipasvir (GS5885)] | 105%
CCCCC[C@](C)(O)/C=C/[C@@H]1[C@@H](C/C=C\CCCC(=O)O)[C@@H](O)C[C@H]1O [Carboprost] | 117%
Nc1ncn([C@H]2C[C@H](O)[C@@H](CO)O2)c(=O)n1 [Decitabine] | 7.64% (active)
Nc1nc(Cl)nc2c1ncn2[C@H]1C[C@H](O)[C@@H](CO)O1 [Cladribine] | 22.3%
NC(=O)c1ncn([C@@H]2O[C@H](CO)[C@@H](O)[C@H]2O)c1O [Mizoribine] | 89.7%
Nc1ccn([C@H]2CC[C@@H](CO)O2)c(=O)n1 [Zalcitabine] | 98.8%
NC(=O)c1ncn([C@@H]2O[C@H](CO)[C@@H](O)[C@H]2O)c1N [AICAR (Acadesine)] | 67.6%
Nc1ncn([C@@H]2O[C@H](CO)[C@@H](O)[C@H]2O)c(=O)n1 [Azacitidine] | 5.54% (active)
CC#CC(=O)N1CCC[C@H]1c1nc(-c2ccc(C(=O)Nc3ccccn3)cc2)c2c(N)nccn12 [Acalabrutinib (ACP-196)] | 98.3%
CNC(=O)CN(CCN(CCN(CC(=O)[O-])CC(=O)NC)CC(=O)[O-])CC(=O)[O-].O.[Gd+3] [Gadodiamide Hydrate] | 108%
COc1ccc(C[C@@H](C)NC[C@H](O)c2ccc(O)c(NC=O)c2)cc1 [Arformoterol Tartrate] | 112%
Cn1cnc2c(F)c(Nc3ccc(Br)cc3Cl)c(C(=O)NOCCO)cc21 [Selumetinib (AZD6244)] | 52.5%

Structure (SMILES) | HSV-1 infection
CNCc1cc(-c2ccccc2F)n(S(=O)(=O)c2cccnc2)c1 [Vonoprazan Fumarate (TAK-438)] | 95.8%
CCCNS(=O)(=O)Nc1ncnc(OCCOc2ncc(Br)cn2)c1-c1ccc(Br)cc1 [Macitentan] | 93.1%
C[C@@H](O)[C@H]1C(=O)N2C(C(=O)OCOC(=O)C(C)(C)C)=C(SC3CN(C4=NCCS4)C3)[C@H](C)[C@H]12 [Tebipenem Pivoxil] | 92.2%
CC1CCC(C(C)C)C(O)C1 (single isomer, unassigned; (-)) [(-)-Menthol] | 99.1%
Nc1ccn(C[C@@H](CO)OCP(=O)(O)O)c(=O)n1 [Cidofovir] | 45.8%
CC(C)[C@H](N)C(=O)OCCOCn1cnc2c(=O)nc(N)[nH]c21 [Valaciclovir HCl] | 4.82% (active)
CC(C)[C@H](N)C(=O)OCC(CO)OCn1cnc2c(=O)[nH]c(N)nc21 (stereo not given in full) [Valganciclovir HCl] | 2.02% (active)
C[C@H](Cn1cnc2c(N)ncnc21)OCP(=O)(O)O [Tenofovir] | 119%
Nc1nc2c(ncn2COCCO)c(=O)[nH]1 [Aciclovir] | 3.03% (active)
Nc1nc2c(ncn2COC(CO)CO)c(=O)[nH]1 [Ganciclovir] | 2.93% (active)
C=C1[C@H](CO)[C@@H](O)C[C@@H]1n1cnc2c(=O)[nH]c(N)nc21 [Entecavir Hydrate] | 12.1% (active)
O=c1[nH]cnc2c1ncn2[C@@H]1O[C@H](CO)[C@@H](O)[C@H]1O [Inosine] | 82.6%
O=c1[nH]cnc2c1ncn2[C@H]1CC[C@@H](CO)O1 [Didanosine] | 112%
C=C1[C@H](CO)[C@@H](O)C[C@@H]1n1cnc2c(=O)[nH]c(N)nc21 [Entecavir] | 7.02% (active)
N/N=c1\[nH][nH]/c(=N\N)c2ccccc12 [Dihydralazine sulphate] | 123%
C1CNCCNCCNCCN1 [Cyclen] | 105%
C=C1CCN([C@H](C)[C@](O)(Cn2cncn2)c2ccc(F)cc2F)CC1 [Efinaconazole] | 93.8%
